Compound activity deposited in PubChem by The Scripps Research Institute Molecular Screening Center.
TLR9-MyD88 block = TLR9-MyD88 interaction inhibition. Q9NR96+Q99836. CHO BLA complementation TLR9-MyD88, CCF4 FRET ratio. inhibition, % at 4.98 µM. 0.21% of 340,000 active. AID 504734;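 active = inhibition above the mean over all tested compounds plus 3 SD, cut at about 21% in these data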;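 also: 0% = DMSO only wells and 100% = clavulanate BLA inhibitor control wells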
ABHD5-PLIN5 inh = blocks binding of human ABHD5 to perilipin-5; Split G. princeps luciferase complementation, luminescence, 4 h; inhibition, % at 4 µM; 0.78% of 360,000 active;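 active = inhibition above the mean inhibition across every tested compound plus 3 SD, cut at about 22% in these data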;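 also: 0% = DMSO only wells and the 100% control is not disclosed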
rCAG RNA binder = r(CAG) repeat RNA binding; TO-PRO-1 dye displacement fluorescence; inhibition, % at 3 µM; 1.3% of 370,000 active;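 active = inhibition above the plate cutoff, the mean of all test compounds on that plate plus 3 SD, cut at about 35% in these data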;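 also: 0% = DMSO alone and 100% = 100 µM mitoxantrone as full dye displacement; higher means more dye released from RNA so lower well fluorescence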
PRMT1 inh = blocks human protein arginine methyltransferase 1; Q99873; recombinant PRMT1, activity-based probe fluorescence polarization; inhibition, % at 2.79 µM; 1.3% of 370,000 active; AID 652257;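 active = inhibition above about 21% made by adding two undisclosed values, limit read from the data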
NOD2-RIPK2 inh = inhibitors of human NOD2-RIPK2 interaction | O43353 | CHO BLA complementation NOD2-RIPK2, CCF4 ratio | AID 624267 | inhibition, % at 4.98 µM | 0.38% of 360,000 active; in the data active = inhibition above about 21%;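 also: 0% = vehicle only and 100% = reference blocker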
TLR4-MyD88 BLA = blocks binding of human TLR4 to MyD88 | O00206+Q99836 | HeLa CL3-4 TLR4/MyD88 BLA complementation, FRET ratio | inhibition, % at 8.4 µM | 0.18% of 200,000 active; in the data active = inhibition above about 25%;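 also: 0% = vehicle and 100% = reference inhibitor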
ABHD5 PLIN5 conf = confirmation of human ABHD5-PLIN5 interaction inhibitors. shares compounds with ABHD5-PLIN5 inh. biochemical ABHD5-PLIN5 interaction, luminescence. inhibition, % at 4 µM. 67% of 2,200 active. AID 651612; in the data active = inhibition above about 23%;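 also: 0% = DMSO vehicle wells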
HNF4 split-luc = active in HNF4 split-luciferase counter-screen for ABHD5-PLIN5 inhibitors | HNF4 dimerization, luminescence, biochemical | AID 651674 | shares compounds with ABHD5-PLIN5 inh | inhibition, % at 4 µM | 77% of 2,200 active;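 active = mean inhibition across replicate wells exceeding the computed hit threshold, cut at about 13% in these data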;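 also: light from luciferase halves that rejoin when HNF4 fusion proteins dimerize; 0% = DMSO only wells and the 100% control is not given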
Target sequence (P41235 whole entry, looked up, the tested form may be a part): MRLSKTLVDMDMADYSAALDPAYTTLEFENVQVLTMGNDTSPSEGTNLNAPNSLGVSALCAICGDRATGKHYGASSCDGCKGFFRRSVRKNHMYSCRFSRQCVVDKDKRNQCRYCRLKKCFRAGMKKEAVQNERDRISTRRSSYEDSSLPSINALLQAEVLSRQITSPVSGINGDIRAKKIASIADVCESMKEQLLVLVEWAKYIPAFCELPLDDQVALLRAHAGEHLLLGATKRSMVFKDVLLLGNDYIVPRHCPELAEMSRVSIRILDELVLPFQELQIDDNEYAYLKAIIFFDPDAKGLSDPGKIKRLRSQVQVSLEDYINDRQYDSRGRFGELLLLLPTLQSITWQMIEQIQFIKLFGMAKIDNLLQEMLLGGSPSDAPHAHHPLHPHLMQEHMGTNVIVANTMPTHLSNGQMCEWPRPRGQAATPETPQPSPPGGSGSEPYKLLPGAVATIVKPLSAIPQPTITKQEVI
Active calls of the source: *; / = not tested or not shown. This is a sample that favours compounds with a hit; in the whole collection about 3.3% have one here.

SMILES	TLR9-MyD88 block	ABHD5-PLIN5 inh	rCAG RNA binder	PRMT1 inh	NOD2-RIPK2 inh	TLR4-MyD88 BLA	ABHD5 PLIN5 conf	HNF4 split-luc
Cc1ccc(C[n+]2c(-c3ccc(C)cc3)cc(-c3ccc(C)cc3)cc2-c2ccc(C)cc2)cc1	2	38*	/	/	13	/	/	/
CNc1ccc2nc3ccccc3[n+](C)c2c1	5	-20	-3	21*	-1	/	/	/
CN1C2CCC1C(C(=O)Oc1ccccc1)C(c1ccc(Cl)cc1)C2 (centres undefined)	/	/	0	-2	/	/	/	/
Cc1cccc(C(C)c2cnc[nH]2)c1C (centres undefined)	/	/	2	1	/	/	/	/
CCOC(=O)Cn1cc(C=C2C(=O)N(C)C(=O)N(C)C2=O)c2ccccc21	1	29*	-2	16	-2	/	8	11
CC[C@]12CCN(CC3(O)CC3)C(Cc3ccc(O)cc31)C2(C)C	/	/	3	-1	/	/	/	/
CC1(C)C[C@H]2C=C(C=O)[C@]3(C=O)C[C@]3(C)[C@H]2C1	8	63*	0	-3	-10	2	70*	4
CCc1ccc(N2C(=O)NC(=O)/C(=C/c3ccsc3)C2=O)cc1	/	/	/	/	/	7	/	/
COc1ccc(OC)c(-n2c(O)c(/C=C3\C=Nc4ccccc43)c(=O)[nH]c2=O)c1	8	22	15	1	4	/	/	/
COc1ccc2c(c1OC)CN1CCc3cc4c(cc3[C@H]1C2)OCO4	4	2	/	/	4	/	/	/
O=C(NCCN1CCC2(CC1)C(=O)NCN2c1ccccc1)c1ccc(Cl)cc1	/	/	1	-2	/	/	/	/
O=C(O)Cn1cc(/C=C2\C(=O)NC(=O)N(c3ccc(Cl)cc3)C2=O)c2ccccc21	4	36*	11	1	-5	/	33*	32*
CC(C)C[C@H]1N=C(c2ccccc2)c2ccccc2N(CC(=O)NC(C)(C)C)C1=O	/	/	2	-2	/	/	/	/
COC1C(O)C(C)OC(OC2CCC3(C)C(CCC4C3C(O)CC3(C)C(C5=CC(=O)OC5)CCC43O)C2)C1O (centres undefined)	-8	22*	0	-1	10	/	/	/
CN1C(=O)C(=Cc2ccccc2Oc2ccc(Cl)cc2)C(=O)N(C)C1=O	-3	32*	3	21*	0	-3	55*	52*
O=C1NC(=O)C(=Cc2ccc(Sc3ccccc3)o2)C(=O)N1	2	23*	7	19	-1	/	96*	103*
COC[C@H]1OC(=O)c2coc3c2[C@@]1(C)C1=C(C3=O)[C@@H]2CCC(=O)[C@@]2(C)C[C@H]1OC(C)=O	-12	26*	2	20	0	/	8	69*
COP(=O)(CC(=O)O)c1ccccc1 (centres undefined)	6	-3	0	1	3	10	/	/
Cc1cc(C=C2C(=O)N(C)C(=S)N(C)C2=O)c(C)n1C1CCCCC1	-14	5	25	13	-2	-9	/	/
Clc1cc(Cl)cc(CN2Cc3ccccc3-n3nncc3C2)c1	/	/	-2	-3	/	/	/	/
C/C(=C\c1ccc(N(C)C)cc1)[N+](=O)[O-]	3	65*	4	2	11	7	99*	98*
O=C1NC(=O)C(=Cc2ccc(OCCOc3ccc([N+](=O)[O-])cc3)cc2)C(=O)N1	0	-6	7	17	-1	0	/	/
O=C1NC(=O)N(c2ccc3c(c2)OCO3)C(=O)/C1=C/c1cccs1	-1	29*	3	4	-7	11	82*	87*
C=C1C(=O)O[C@H]2[C@H]1[C@H](OC(=O)CC(=O)O[C@@H]1C[C@@H](C)[C@@H]3C=CC(=O)[C@@]3(C)[C@H]3OC(=O)C(=C)[C@H]13)C[C@@H](C)[C@H]1C=CC(=O)[C@]12C	1	74*	15	5	7	/	91*	90*
C=CCn1cc(C=C2C(=O)NC(=O)NC2=O)c2ccccc21	6	16	11	7	-1	/	/	/
CC(C)(C)c1ccc(O)c(N=Cc2c(O)ccc3ccccc23)c1	14	2	6	31*	1	/	/	/
